Only some compounds are listed: those with a hit (about 10% of all), similar ones and a draw of the others.
JMJD2A Tudor inh – blocks the human JMJD2A Tudor domain; O75164; Potency, µM (doses to about 114 µM), actives largely listed as inhibitors; AID 504339; 390,000 tested, 4.4% active; AlphaScreen JMJD2A-Tudor / H3K4me3 peptide binding; further: nearly all actives have a fitted effect of over 50% in size
G9a block – G9a (human) methyltransferase inhibition; Q96KQ7; G9a H3K9 monomethylation, AlphaScreen, 2 h; Potency, µM (highest dose often 102 µM), most hits filed as inhibitors; 350,000 tested, 8.8% active; AID 504332; further: nearly all actives have a fitted effect of over 75% in size
Target sequence (Q96KQ7 913-1193 limits assumed): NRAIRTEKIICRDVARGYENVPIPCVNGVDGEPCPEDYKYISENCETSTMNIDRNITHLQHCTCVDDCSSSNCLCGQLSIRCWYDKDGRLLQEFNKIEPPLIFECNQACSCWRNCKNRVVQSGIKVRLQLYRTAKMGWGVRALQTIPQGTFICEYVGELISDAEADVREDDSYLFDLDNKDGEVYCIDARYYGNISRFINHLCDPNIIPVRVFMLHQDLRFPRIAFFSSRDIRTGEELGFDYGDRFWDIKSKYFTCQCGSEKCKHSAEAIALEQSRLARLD
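G9a (20 nM) preincubated 15 min RT with compounds, then 500 nM biotinylated H3K9 peptide and 20 uM SAM added; 2 h RT reaction. Monomethyl-H3K9 product detected by AlphaScreen with anti-H3K9me1 antibody, streptavidin donor and anti-rabbit IgG acceptor beads.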
HP1b binding inh – inhibitors of HP1-beta chromodomain binding to methylated histone tails. P83916. AlphaScreen HP1-beta / biotin-H3K9me3 peptide binding. Potency, µM (highest dose often 114 µM), hits mostly inhibitors. 390,000 tested, 0.56% active. AID 540317; further: nearly all actives have a fitted effect of over 70% in size
Target sequence (P83916 whole entry, looked up): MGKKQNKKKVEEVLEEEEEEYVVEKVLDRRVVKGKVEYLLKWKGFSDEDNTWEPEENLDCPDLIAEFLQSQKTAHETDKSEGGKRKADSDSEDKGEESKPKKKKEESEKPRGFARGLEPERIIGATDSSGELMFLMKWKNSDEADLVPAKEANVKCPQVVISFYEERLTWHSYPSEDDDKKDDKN
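AlphaScreen: HP1-beta (50 nM) preformed 30 min with biotin-H3(1-18)K9me3 peptide (50 nM) in PBS pH 7.4, 0.01% Tween-20. Compound added for 30 min at RT, then streptavidin donor/nickel chelate acceptor beads (10 ug/mL) for 30 min.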
CtBP-E1A inh – CtBP/E1A binding inhibition. AlphaScreen GST-E1A/His-CtBP binding, 1536-well; active compounds read low. activity change, % (no concentration beside the values). 340,000 tested, 0.49% active. AID 651724; in the data active means activity change below about -65%; inconclusive means mostly about -30% to -63%
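In 5 uL wells, 23 nL compound meets equimolar GST-E1A and His-CtBP (5X stock 125 nM each) for 2 h, 37 °C. Beads (5X, 50 ug/mL) then 1 h, 37 °C, dark.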
Six1-Eya2 blk – inhibitors of human Six1/Eya2 interaction; Q15475+O00167; AlphaScreen GST-Six1/His-Eya2 binding, biochemical; active compounds read low; 360,000 tested, 0.56% active; activity change, % (test concentration not listed); in the data active means activity change below about -65%; inconclusive means mostly about -30% to -63%
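Compounds are tested against tagged Six1 and Eya2 proteins bridged by glutathione donor and nickel acceptor beads; after a one-hour incubation at 37 °C without light, AlphaScreen emission is recorded.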
BAZ2B block – inhibitors of human BAZ2B bromodomain; Q9UIF8; AlphaScreen BAZ2B-H3K14Ac peptide displacement; Potency, µM (series often up to 114 µM), actives largely listed as inhibitors; 360,000 tested, 4.4% active; AID 504333; further: nearly all actives have a fitted effect of over 60% in size
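AlphaScreen luminescence quantifies BAZ2B engagement of H3K14Ac peptide; the protein and biotinylated peptide are both at 50 nM final, buffer PBS pH 7.4 with 0.01% Tween-20, all steps at room temperature.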
Numbers stand for hits; [ ] = another dose, or the depositor's remark. Unless noted, the call rests on the fitted dose curve; in most records, active means well fitted inhibition curve with a large enough effect; inconclusive means small, poorly fitted or top-dose-only effect; inactive means no such curve, though single readings can be large or run the other way.

How did Cc1ccc(-c2nnc(SCC(=O)N3CCCC3)o2)cc1C do in these assays?
JMJD2A Tudor inh: inconclusive; G9a block: 50.1µM; HP1b binding inh: inactive; CtBP-E1A inh: inactive; Six1-Eya2 blk: inactive; BAZ2B block: inactive

How did COc1ccc(OC)c(NC(=O)c2cc(C3CC3)nc3c2c(C)nn3-c2ccc(C)cc2)c1 do in these assays?
JMJD2A Tudor inh: inactive; G9a block: inactive; HP1b binding inh: inactive; BAZ2B block: inactive

How did Cn1cccc1C(=O)NCC1CCCCC1 do in these assays?
JMJD2A Tudor inh: inactive; HP1b binding inh: inactive; CtBP-E1A inh: inactive; Six1-Eya2 blk: inactive; BAZ2B block: inactive

How did O=C(CCCCn1cnc2c(=S)nc[nH]c21)Nc1ccc(C(=O)O)cc1 do in these assays?
JMJD2A Tudor inh: 1.4µM; HP1b binding inh: 71µM; CtBP-E1A inh: inactive; Six1-Eya2 blk: inactive

How did COC(=O)c1ccc(N2NC(=O)/C(=C/c3ccc(-c4ccc(Cl)c(C(=O)O)c4)o3)C2=O)cc1 do in these assays?
JMJD2A Tudor inh: 56.2µM; G9a block: 17.8µM; HP1b binding inh: inconclusive; CtBP-E1A inh: inactive; Six1-Eya2 blk: inactive; BAZ2B block: 50.1µM

Results for COc1ccc(N2CCN(S(=O)(=O)c3ccc(OC)c(C(=O)N4CCCCC4)c3)CC2)cc1 ?
JMJD2A Tudor inh: inactive; G9a block: 45µM; HP1b binding inh: inconclusive; CtBP-E1A inh: inactive; Six1-Eya2 blk: inactive; BAZ2B block: inactive

What do the screens show for `COc1ccc(-c2nnc3sc(-c4ccccn4)nn23)cc1`?
G9a block: inactive

How did Cc1ccc(CS(=O)(=O)c2cn(CC(=O)N3CCOCC3)c3ccccc23)cc1 do in these assays?
JMJD2A Tudor inh: inactive; HP1b binding inh: inactive; CtBP-E1A inh: inactive; Six1-Eya2 blk: inactive; BAZ2B block: inactive

How did CCOc1cc(C(=O)Nc2ncn[nH]2)cc(OCC)c1OCC do in these assays?
JMJD2A Tudor inh: inactive; G9a block: inactive; HP1b binding inh: inactive; CtBP-E1A inh: inactive; Six1-Eya2 blk: inactive; BAZ2B block: 56µM

How did C=CCN=C1NN=C(c2cc(C)n(CCOC)c2C)CS1 do in these assays?
JMJD2A Tudor inh: inactive; G9a block: inactive; HP1b binding inh: inactive; CtBP-E1A inh: inactive; Six1-Eya2 blk: inactive; BAZ2B block: inconclusive

Results for Cc1cc(NC(=O)CN2C(=O)NC3(CCCCC3)C2=O)ccc1N1CCCC1 ?
JMJD2A Tudor inh: inactive; G9a block: 8.9µM; HP1b binding inh: inactive; CtBP-E1A inh: inactive; Six1-Eya2 blk: inactive; BAZ2B block: inactive

What do the screens show for `Cc1ccc(S(=O)(=O)c2nc(-c3ccccc3Cl)oc2N(C)C)cc1`?
JMJD2A Tudor inh: inactive; HP1b binding inh: inactive; CtBP-E1A inh: inactive; Six1-Eya2 blk: inactive; BAZ2B block: inactive

Results for Cc1ccc(CSCCNC(=O)/C=C/c2ccccc2Cl)cc1 ?
JMJD2A Tudor inh: inactive; G9a block: inactive; HP1b binding inh: inactive; CtBP-E1A inh: inactive; Six1-Eya2 blk: inactive; BAZ2B block: inactive

What do the screens show for `Cc1c(CC(=O)N2CCN(C(=O)C3COc4ccccc4O3)CC2)c(=O)oc2cc(O)c(Cl)cc12` (stereo not drawn)?
JMJD2A Tudor inh: inactive; G9a block: inactive; HP1b binding inh: inactive; CtBP-E1A inh: inactive; Six1-Eya2 blk: inactive; BAZ2B block: inactive

Results for CCOC(=O)c1c(CN2CCCCC2)n(C)c2cc(Br)c(O)c(CN(C)C)c12 ?
JMJD2A Tudor inh: inactive; G9a block: 35µM; HP1b binding inh: inactive; CtBP-E1A inh: inactive; Six1-Eya2 blk: inactive; BAZ2B block: inactive

Results for CCOc1ccc(-c2n[nH]c(=S)n2Cc2ccccc2)cc1 ?
JMJD2A Tudor inh: 45µM; G9a block: 3.5µM; HP1b binding inh: inactive; Six1-Eya2 blk: inactive; BAZ2B block: inactive

What do the screens show for `COc1cccc(OCCCCN2CC(C)OC(C)C2)c1` (stereo not drawn)?
JMJD2A Tudor inh: 6.31µM; G9a block: 10µM; HP1b binding inh: inconclusive; CtBP-E1A inh: inactive; Six1-Eya2 blk: inactive; BAZ2B block: inconclusive

Results for COc1ccc(N2CCN(Cc3nc4c(c(=O)[nH]c(=O)n4C)n3Cc3ccccc3C)CC2)cc1 ?
JMJD2A Tudor inh: inactive; G9a block: 28µM; HP1b binding inh: inactive; BAZ2B block: inactive

How did CCCCCCCCS(=O)C1CCS(=O)(=O)C1 (stereo not drawn) do in these assays?
JMJD2A Tudor inh: inactive; G9a block: 40µM; HP1b binding inh: inactive; CtBP-E1A inh: inactive; Six1-Eya2 blk: inactive; BAZ2B block: inactive

Results for N#CN1CCC(NC(=O)c2cccc(F)c2)CC1 ?
JMJD2A Tudor inh: inactive

What do the screens show for `NC(=O)C1CCCN(Cc2ccc3ccccc3c2)C1` (stereo not drawn)?
JMJD2A Tudor inh: inactive; G9a block: inconclusive; HP1b binding inh: inactive; Six1-Eya2 blk: inactive; BAZ2B block: inactive

What do the screens show for `O=C1Cc2cc(S(=O)(=O)N3CCN(c4ccc([N+](=O)[O-])cc4)CC3)ccc2N1`?
JMJD2A Tudor inh: inactive

How did CSc1ccc(-c2nc(O)c3cnccn23)cc1 do in these assays?
JMJD2A Tudor inh: inactive; G9a block: 40µM; HP1b binding inh: inactive; CtBP-E1A inh: inactive; Six1-Eya2 blk: inactive; BAZ2B block: inactive

How did CC(C)CN1Cc2ccccc2Oc2cc(Br)ccc2S1(=O)=O do in these assays?
JMJD2A Tudor inh: inactive; HP1b binding inh: inactive; CtBP-E1A inh: inactive; Six1-Eya2 blk: inactive

What do the screens show for `COc1ccc(N2CCN(C(=O)c3ccc(CNS(=O)(=O)c4cc(C)ccc4C)cc3)CC2)cc1`?
JMJD2A Tudor inh: inconclusive; G9a block: 31.6µM; HP1b binding inh: inactive; CtBP-E1A inh: inactive; Six1-Eya2 blk: inactive; BAZ2B block: inconclusive

How did Cc1ccc(OCCSc2nc3ccccc3n2CC(=O)N2CCOCC2)cc1C do in these assays?
JMJD2A Tudor inh: inactive; G9a block: inconclusive; HP1b binding inh: inactive; BAZ2B block: inactive

How did COc1cc(C(C)=O)ccc1OCc1cn(CC(=O)c2ccc(O)cc2)nn1 do in these assays?
JMJD2A Tudor inh: 22µM; HP1b binding inh: inactive; CtBP-E1A inh: inactive; Six1-Eya2 blk: inactive

What do the screens show for `COc1cccc(Oc2nc(-c3ccncc3)nc3ccccc23)c1`?
JMJD2A Tudor inh: inactive; G9a block: inactive; HP1b binding inh: inactive; CtBP-E1A inh: inactive; Six1-Eya2 blk: inactive; BAZ2B block: inactive

Results for Cn1c(=S)ccc2ccccc21 ?
JMJD2A Tudor inh: inactive; G9a block: 10µM; HP1b binding inh: inconclusive; CtBP-E1A inh: inactive; Six1-Eya2 blk: inactive; BAZ2B block: inactive
